HT1080 IDH1KD tx = toxicity to HT-1080 IDH1 knockdown cells (counter line). HT-1080 IDH1 knockdown viability, ATP luminescence, 48 h. Potency, µM (series often up to 46.1 µM), hits mostly cytotoxic. actives 2% (n = 360,000). AID 686971
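% activity derives from luminescence (CellTiter-Glo), normalised to DMSO and no-cell wells. HT-1080-IDH1KD cells, 750/well, had 48 h compound exposure at 37 °C.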
HT1080-NT tox = kills 2HG-producing HT-1080-NT fibrosarcoma cells; actives 1.6% (n = 360,000); Potency, µM (series often up to 46.1 µM), hits mostly cytotoxic; HT-1080-NT fibrosarcoma viability, CellTiter-Glo ATP luminescence, 48 h;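 also: NT is the 2HG producing partner of a matched IDH1 knockdown line; nearly all actives have a fitted effect of over 55% in size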
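Viability by CellTiter-Glo luminescence after 48 h compound exposure at 37C of HT-1080-NT cells (750/well, RPMI, 5% FBS). % activity scaled between DMSO wells and medium-only wells, then curve-fitted and categorized by curve class.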
IL1B secr inh = blocks inflammasome-driven IL-1 beta release. actives 4.7% (n = 360,000). activity change, % at 57.5 µM. THP-1 LPS/ATP IL-1B secretion, AlphaLISA, 16 h; hits give low values; in the data active = activity change below about -50%; inconclusive = mostly about -30% to -49%
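Secreted IL-1B measured by AlphaLISA bead assay after 16 h compound exposure of THP-1 cells; compounds (final up to 57.5 uM) added 1 h before LPS (250 ng/mL) and ATP (1.25 mM) stimulation; lower signal means less secretion.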
TDP1 cell noCPT = qHTS for Inhibitors of human tyrosyl-DNA phosphodiesterase 1 (TDP1): qHTS in cells in absence of CPT. AID 686978, 2013. actives 15% (n = 420,000). Potency, µM (highest dose often 46.2 µM), usual class: inhibitors. DT40 Tdp1-/- hTDP1 cells, no CPT, ATP luminescence, 48 h; also: nearly all actives have a fitted effect of over 55% in size
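Growth of hTDP1-complemented DT40 Tdp1-knockout cells is measured by ATP luminescence after at least 48 hr compound exposure at 37 °C, with DMSO substituting for the 20 nM CPT used in the parallel screen.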
uPA generation = cell surface uPA generation inhibition. cell surface uPA generation assay, qHTS. Potency, µM (titrated, usually from 38.3 µM), hits mostly inhibitors. actives 0.31% (n = 330,000). AID 540303; active = well fitted inhibition curve with a large enough effect; inconclusive = small, poorly fitted or top-dose-only effect; inactive = no such curve, though single readings can be large or run the other way; tested in mouse RAW 264.7 cells; also: nearly all actives have a fitted effect of over 55% in size
DT40 TDP1 CPT = growth inhibition of DT40 Tdp1-/-;hTDP1 cells with camptothecin (screen for TDP1 inhibitors); Potency, µM (highest dose often 46.2 µM), most hits filed as inhibitors; actives 12% (n = 420,000); chicken DT40 Tdp1-/-;hTDP1 cells + 20 nM CPT, ATP luminescence, 48 h; AID 686979; also: nearly all actives have a fitted effect of over 55% in size
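Chicken DT40 Tdp1-/- cells stably complemented with human TDP1 were seeded at 400 cells/well in medium containing 20 nM camptothecin, exposed to pin-transferred compounds, and grown at 37 °C for at least 48 hr. Viability was read as ATP luminescence.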
Of the large screens only hits and unclear results are named; the others gave an inactive call. In the library only some 19% were active in any assay of this set; here they are far more common. Unless noted, calls follow the shape of the dose curve; as a rule, active = well fitted curve in the direction sought with a large enough effect; inconclusive = small, poorly fitted or top-dose-only effect, or another doubt; inactive = no such curve, though single readings can be large; an effect the other way counts as inactive or inconclusive.

Cc1ccc(S(=O)(=O)N2CCC[C@H]2C(=O)Nc2ccccc2Cl)cc1	TDP1 cell noCPT 16µM
Cc1ccc2[nH]c(=O)c(CN(CCCN(C)C)C(=O)Nc3ccc(Cl)cc3)cc2c1	IL1B secr inh -54, TDP1 cell noCPT 6.3µM, DT40 TDP1 CPT 7.1µM (no result: uPA generation)
COc1ccccc1NS(=O)(=O)c1cccc(NC(=O)Nc2cccc(Cl)c2)c1	HT1080 IDH1KD tx inconclusive, IL1B secr inh -65, TDP1 cell noCPT 21µM, DT40 TDP1 CPT 21µM
Oc1ccccc1Nc1ncnc2c1oc1ccccc12	none
CSc1ccccc1NC(=S)Nc1cccc(C(F)(F)F)c1	none
CCN1C(=O)[C@H]2[C@@H](c3ccc(-c4ccccc4)c(OC)c3)N[C@@](Cc3ccccc3)(C(=O)OC)[C@H]2C1=O	none
CCOc1ccccc1N1CC(C(=O)NCCOc2ccccc2OC)CC1=O (stereo not given)	none
O=C(N/N=C/c1ccc([N+](=O)[O-])o1)c1ccc2c(c1)OCO2	HT1080 IDH1KD tx inconclusive, HT1080-NT tox inconclusive, TDP1 cell noCPT 5.8µM, uPA generation 4.5µM, DT40 TDP1 CPT 2.3µM
Nc1nc(NCCCN2CCOCC2)nc(Nc2ccccc2F)c1[N+](=O)[O-]	IL1B secr inh -57, TDP1 cell noCPT 16µM
O=C(CCN1CCN(Cc2ccccc2)CC1)NNC(=O)Nc1cccc(C(F)(F)F)c1	none
O=C1C(CSCc2ccccc2)NC(=S)N1c1ccccc1 (stereo not given)	TDP1 cell noCPT 4.61µM, DT40 TDP1 CPT 2.91µM
COC(=O)c1c(NC(=O)CSc2n[nH]c(N)n2)sc(C)c1C	none
CN(C)c1ccc(CNc2nc(-c3ccco3)nn2S(C)(=O)=O)cc1	TDP1 cell noCPT inconclusive (no result: HT1080 IDH1KD tx, HT1080-NT tox, IL1B secr inh, uPA generation)
CCOc1ccc(NC(=O)CN(C)C(=O)C2CCN(C(=O)c3ccc(Cl)cc3)CC2)cc1OCC	IL1B secr inh -51.0
COc1cccc(Nc2ncc3nc(-c4ccc(F)cc4)c(=O)n(C[C@H]4CCCO4)c3n2)c1	none (no result: HT1080 IDH1KD tx, HT1080-NT tox, IL1B secr inh, uPA generation)
CCOC(=O)C1CCN(S(=O)(=O)CCNC(=O)c2ccc(F)cc2)CC1	none
COC(=O)C1C=CC(OC2OC(COC(C)=O)C(OC(C)=O)C(OC(C)=O)C2OC(C)=O)n2c(=O)n(-c3ccccc3)c(=O)n21 (stereo not given)	HT1080 IDH1KD tx 5.8µM, HT1080-NT tox inconclusive, TDP1 cell noCPT 0.82µM, DT40 TDP1 CPT 0.73µM
COc1ccc2c(c1)-c1nc(-n3ncc(C(=O)NC(C)(C)CO)c3C3CC3)ncc1CC2	TDP1 cell noCPT inconclusive (no result: HT1080 IDH1KD tx, HT1080-NT tox, IL1B secr inh, uPA generation)
O=C(/C=C/[C@H]1O[C@@H](n2ccc(=O)[nH]c2=O)[C@H](O)[C@@H]1O)NCCN1CCOCC1	none (no result: uPA generation)
O=C(Nc1cccc(-c2nc3ccccc3s2)c1)c1cc(-n2cnnc2)ccc1Cl	HT1080 IDH1KD tx inconclusive, HT1080-NT tox inconclusive, IL1B secr inh inconclusive, TDP1 cell noCPT 16µM, uPA generation inconclusive, DT40 TDP1 CPT 9.2µM
COc1nc2ccccc2nc1CCC(=O)O	none
CC(C)Oc1ccc(CNS(=O)(=O)c2ccc(-c3cc(C(F)(F)F)on3)s2)cc1	none (no result: HT1080 IDH1KD tx, HT1080-NT tox, IL1B secr inh, uPA generation)
CCOC(=O)c1c(NC(=O)C2C3C=CC(C3)C2(C)C(=O)O)sc2c1CCCC2 (stereo not given)	TDP1 cell noCPT 18µM, DT40 TDP1 CPT 13µM
C/C(=N/Nc1nc(-c2ccccc2F)nc2ccccc12)c1ccccc1O	HT1080-NT tox inconclusive, TDP1 cell noCPT 9.2µM, DT40 TDP1 CPT 7.3µM
COc1ccc(C(=O)Nc2ccc3oc(-c4cccnc4)nc3c2)cc1OC	IL1B secr inh inconclusive, TDP1 cell noCPT inconclusive, DT40 TDP1 CPT 7.31µM
Cc1cc(NC(=O)c2ccc(OCC3CCCO3)cc2)ccc1Br (stereo not given)	HT1080 IDH1KD tx inconclusive, TDP1 cell noCPT 15µM, DT40 TDP1 CPT 21µM (no result: uPA generation)
COc1ccc(Cl)cc1C1=CC(=O)C[C@H](c2ccc(F)cc2)C1	TDP1 cell noCPT inconclusive, DT40 TDP1 CPT inconclusive
CCOC(=O)N1CCC(N2CCCC(C(=O)c3ccc4cc(OC)ccc4c3)C2)CC1 (stereo not given)	HT1080 IDH1KD tx inconclusive, HT1080-NT tox inconclusive, IL1B secr inh -162, TDP1 cell noCPT 15µM, DT40 TDP1 CPT 23µM
CC1(C)CC2CC(C)(CN2C(=O)c2cc(-c3ccc(O)cc3)on2)C1 (stereo not given)	HT1080 IDH1KD tx inconclusive, HT1080-NT tox inconclusive, IL1B secr inh -61.6, TDP1 cell noCPT inconclusive
Cc1ccc(CN2CCN(Cc3ccc(-n4cccn4)cc3)CC2CCO)cc1 (stereo not given)	none
Cc1nn(C)cc1NC(=O)CCSc1nc(-c2ccco2)cc(C(F)(F)F)n1	TDP1 cell noCPT inconclusive
COc1cc(OC)c2c(C)cc(=O)oc2c1C(CCN1CCOCC1)c1ccc2c(c1)OCO2 (stereo not given)	TDP1 cell noCPT 21µM, DT40 TDP1 CPT 18µM
Cc1ccccc1Nc1nc(Nc2ccccc2C)nc(SC2=NCCS2)n1	HT1080 IDH1KD tx inconclusive, HT1080-NT tox inconclusive, IL1B secr inh inconclusive, TDP1 cell noCPT 21µM, DT40 TDP1 CPT 23µM
O=C(CSc1nc(-c2ccco2)cc(C(F)(F)F)n1)N1CCN(Cc2ccccc2)CC1	TDP1 cell noCPT inconclusive, DT40 TDP1 CPT inconclusive
Cc1ccccc1Nc1c(-c2ccc(Cl)cc2)nc2c(C)cccn12	DT40 TDP1 CPT inconclusive (no result: HT1080 IDH1KD tx, HT1080-NT tox, IL1B secr inh, uPA generation)
Cc1csc(NC(=O)c2ccc(S(=O)(=O)N(C)c3ccccc3)cc2)n1	IL1B secr inh inconclusive, TDP1 cell noCPT 13µM, DT40 TDP1 CPT 11.6µM
CC(C)n1nnnc1C1c2ccccc2C(=O)N1Cc1ccccc1 (stereo not given)	none (no result: uPA generation)
Cc1nc(Nc2ccccc2)c2oc3ccc(Cl)cc3c2n1	HT1080 IDH1KD tx inconclusive, HT1080-NT tox inconclusive, TDP1 cell noCPT 23µM, DT40 TDP1 CPT inconclusive
CC(C)N1C(=O)/C(=C/c2nc3ccccc3c(=O)n2-c2ccccc2)c2ccccc21	HT1080 IDH1KD tx inconclusive, IL1B secr inh -96, TDP1 cell noCPT 23µM, DT40 TDP1 CPT 21µM
Cc1ncc(CN2CCCC(C(=O)Nc3ccc(-c4cccc(F)c4)cc3)C2)n1C (stereo not given)	HT1080 IDH1KD tx inconclusive, HT1080-NT tox inconclusive, IL1B secr inh inconclusive, TDP1 cell noCPT inconclusive, DT40 TDP1 CPT 23µM
CCC(C)[C@H]1CNC(=S)N1CCc1cccc2ccccc12 (stereo not given in full)	DT40 TDP1 CPT inconclusive
